Hit rate of the full screen: of about 320,000 compounds, about 22,000 (6.9%) were called active. A call without a number means that no potency is given here. About 27% were inconclusive and are not listed. Calls follow the shape of the dose curve; as a rule, active = well fitted inhibition curve with a large enough effect; inconclusive = small, poorly fitted or top-dose-only effect, or another doubt; inactive = no such curve, though single readings can be large or run the other way. For the sample, actives were picked, then their nearest neighbours and some compounds at random.
Potency is read from the fitted curve at half-maximal effect.

This assay is described as follows: Primary qHTS for delayed death inhibitors of the malarial parasite plastid, 96 hour incubation. The conditions noted are these: P. falciparum luciferase reporter growth; series mostly up to 28.7 µM. An outline of the steps:
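Luminescence readout: decreased luciferase signal marks inhibited growth of reporter-expressing P. falciparum in infected red cells (2% hematocrit, 0.05% parasitemia final), exposed to compound two generations (96 h, 37 C, 5% CO2).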
On the technique in general: qHTS replaces the single test concentration by a dilution series.
Regarding `CCCN(CC(=O)Nc1ccccc1OC)C(=O)CCC(=O)c1ccc(F)cc1`, the Potency result was “inactive”. To `Cc1ccc(F)cc1NC(=O)c1ccc2c(c1)OCO2` belongs “inactive”; to `COc1ccc(C2=NS(=O)(=O)N(C)C(C(=O)N(C)Cc3ccccc3)=C2)cc1`, “inactive”. As for `CC(C)(C)c1ccc(NC(=O)COC(=O)CCc2nc3ccccc3c(=O)[nH]2)cc1`, the Potency result is “inactive”.

In the case of `COC(=O)c1ccc(COC(=O)CNC(=O)c2cccc(OC)c2)o1`, the Potency result is “inactive”. `COc1cc(C(C(=O)NC2CCCC2)N(C(=O)c2ccco2)c2ccccc2C(C)=O)cc(OC)c1OC` (centres undefined): the Potency result was “inactive”. As to `CCCCn1c(N)c(N(CCC(C)C)C(=O)c2ccc(COc3ccccc3)o2)c(=O)[nH]c1=O`, the Potency result is “inactive”. For the compound `Oc1c(C=Nc2cccc3nsnc23)ccc2ccccc12`, the Potency entry is “inactive”. For `O=C(CSc1nc2ccccc2c(=O)n1CCCO)NC1CC1`, the Potency entry was “inactive”. On to `Cc1cccc(NC(=O)C(C)N2C(=O)C3C4CC(C(Br)C4Br)C3C2=O)c1` (centres undefined), for which the Potency result is “inactive”. For `CN(Cc1cccs1)C(=O)CN1C(=O)c2ccccc2S1(=O)=O`, the Potency result was “inactive”. In the case of `Cc1cccc(N2C(=O)c3ccc(C(=O)Nc4cccc(C(=O)O)c4)cc3C2=O)c1` it was 13.1 µM (active); in that of `O=[N+]([O-])c1ccc(N2CCN(CC(O)COc3ccccc3)CC2)cc1` (centres undefined), “inactive”. In the case of `CCOc1ccc(S(=O)(=O)NCc2ccc3c(c2)OCO3)cc1C`, the Potency entry was “inactive”. To `O=C(c1ccccc1)N1CCN(C(=O)N2CCCCC2)CC1` belongs “inactive”; to `CCn1c(=O)c2cc(C(=O)Nc3cccc(C(C)=O)c3)sc2c2ccccc21`, “inactive”; to `Cc1nn(Cc2ccccc2)c(C)c1C(=O)N1CCN(CC(=O)Nc2ccccc2Cl)CC1`, 13.1 µM (active). Take `CC1(C)SC2c3ccccc3C(=O)N2[C@@H]1C(=O)NCc1ccco1` (some centres undefined): the Potency is 5.22 µM (active). To `Cc1c(Cl)cccc1NC(=O)NCc1ccc(C)n1C` belongs “inactive”; to `O=C(NCCCn1ccnc1)c1cc(Br)c(Br)s1`, “inactive”; to `Nc1cc(N)nc(SCc2ccc(Cl)cc2)n1`, “inactive”. Regarding `COc1ccc(-c2sc3ccc(OC)cc3c2C#Cc2ccccn2)cc1`, the Potency is 2.33 µM (active). In the case of `C=CCn1c(=NC(=O)c2cccs2)sc2cc(NC(C)=O)ccc21` it was “inactive”; in that of `CC1CCN(C(=O)/C(=C\c2ccccc2F)NC(=O)c2ccccc2)CC1`, “inactive”; in that of `CN(CC(=O)Nc1ccc(F)cc1)CC(=O)Nc1ccc(Cl)c(S(=O)(=O)N2CCOCC2)c1`, “inactive”.

Consider `CCOc1ccc(C(=O)NC2CCN(S(=O)(=O)CC)CC2)cc1`, for which the Potency was 2.33 µM (active). In the case of `CSc1nc2ccccc2c(=O)n1Cc1ccc(F)cc1` it was “inactive”; in that of `O=C(OCC(=O)N1CCOCC1)c1ccc(N2CCOCC2)c([N+](=O)[O-])c1`, “inactive”. Regarding `COc1ccc(CN2CCCC(C(=O)N3CCCCC3)C2)cc1` (centres undefined), the Potency result was “inactive”.

Source of the values: PubChem BioAssay AID504834 (National Center for Advancing Translational Sciences (NCATS), 2011).
